In PubChem BioAssay (EPA / NIEHS):
Active and inactive are the calls of the source. Rule for the calls: active = hit-call score of the fitted dose curve at least 0.9, where 1 is the maximum; inactive = score below 0.9.

How the values were obtained:
[1] = CCTE_Shafer_MEA_dev_correlation_coefficient_mean: CCTE's Neural Network Formation Assay for Mean Correlation Coefficient, Shafer Lab (AID 2284093);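 for AC50: well mean pairwise spike train correlation integrated as AUC over recording days 5 to 12; potency fitted for loss of correlation relative to DMSO vehicle wells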
Procedure: CCTE_Shafer_MEA_dev assay is conducted using Axion Biosystems 48 well microelectrode array (MEA) plates and Maestro recording system. Each well of the MEA plate contains a grid of 16 microelectrodes embedded in the culture surface. Electrically active cells, such as neurons, can be cultured over the electrodes, and electrical activity in these cells can be recorded extracellularly. The spontaneous firing of neurons is captured from each electrode on a microsecond timescale providing both temporally and spatially precise data. […] The CCTE_Shafer_MEA_dev assay uses primary cultures of rat cortical neurons. Recordings are made on days post-plating 5, 7, 9 and 12. As these cultures mature over time, neural networks develop functional activity and form cohesive networks in which electrical activity can be highly coordinated. CCTE_Shafer_MEA_dev_correlation_coefficient_mean is 1 of 19 assay components of the CCTE_Shafer_MEA_dev assay. It measures the correlation coefficent of spikes (action potential firings) between every pair of electrodes in a well during a recording in a microelectrode array (MEA) using Axion Biosystems Maestro 768 channel amplifier with the AxIS adaptive spike detector. The pairwise correlations are averaged across active electrodes to report a well-mean value. To collapse across multiple recordings made on days post-plating 5, 7, 9 and 12, the trapezoidal area-under-the-curve of the component is calculated.Data from the assay component CCTE_Shafer_MEA_dev_correlation_coefficient_mean was analyzed into 1 assay endpoint. This assay endpoint, CCTE_Shafer_MEA_dev_correlation_coefficient_mean, was analyzed in the negative analysis fitting direction relative to DMSO as the negative control and baseline of activity. Using a type of functional reporter, gain or loss-of-signal activity can be used to understand electrical activity.
On the day prior to culture, each well was coated thoroughly with 150 uL of 0.05% polyethyleneimine (PEI, Sigma Cat P3143) in 50 mM HEPES (Sigma Cat H7523) at a pH of 8. The plate was incubated at 37C for one hour. PEI was rinsed out with 500 uL of sterile water three times. Plates were stored at 4C until the day of culture. This culture was plated at a seeding density of 1.5 x 10^5 cells/well on a 48-well MEA plate, prepared as described above. Cells were administered via a 25 uL media/laminin ([…]; Sigma Cat L2020-1MG) drop directly onto the microelectrode array, as adding the cells with the laminin results in better attachment than pre-coating with laminin. After 2 hours, an additional 475 uL of cortical media was added and the cells returned to the incubator. Exposure starts at day 0 of plating and is continued over twelve days of network development until the experiment is terminated. Cells are fed with fresh medium on DIV 5 and 9, following the recordings on those days. The entire volume of media in the well is exchanged and any vehicle or compound treatment is renewed. Complete details are found in OP-NHEERL/ISTD/SBB/TJS/2015-03-r0 (available on request, email shafer.tim@epa.gov). Measurement of the electrical activity is non-invasive, and recordings can be made from the same plate over multiple different days of the culture. In cortical neurons, this allows for the measurement of extracellular action potentials over the period during which networks form in the MEA plate.

[2] = CCTE_Mundy_HCI_Cortical_Synap_Neur_Matur_NeuriteSpotCountPerNeuriteLength: CCTE's Synaptogenesis and Neurite Maturation Assay in rat cortical cells for Neurite Spot Count per Neurite Length, Mundy Lab (AID 2284210)
In short: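 Read-out: synaptophysin puncta counted along MAP2-stained neurites, normalised to neurite length, by automated high-content imaging. Rat cortical cells; AraC DIV 5; chemical dosing DIV 7; termination DIV 12. DMSO baseline.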

[3] = CCTE_Mundy_HCI_Cortical_Synap_Neur_Matur_BPCount: CCTE's Synaptogenesis and Neurite Maturation Assay in rat cortical cells for Branch Point Count, Mundy Lab (AID 2284211)
In short: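 HCI read-out of branch points from MAP2/synaptophysin/Hoechst immunofluorescence; rat cortical cultures, AraC DIV 5, dosing DIV 7, fixed DIV 12; fit in positive direction vs DMSO baseline.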

[4] = CCTE_Mundy_HCI_Cortical_NOG_NeuriteCount: CCTE's Neurite Outgrowth Assay in rat cortical cells for Neurite Count, Mundy Lab (AID 2284212);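 note: cells fixed about two days after chemical exposure began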
In short: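 Rat cortical primary cells; compound added 2 h post-plating, 1/10 dilution of working solution. Anti-betaIII-tubulin/AF488 ICC; ArrayScan neurite count vs DMSO.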

[5] = CCTE_Mundy_HCI_Cortical_NOG_NeuriteLength: CCTE's Neurite Outgrowth Assay in rat cortical cells for Neurite Length, Mundy Lab (AID 2284213)
In short: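 First, rat primary cortical cells were plated and, 2 h later, given test chemical as a 1/10 dilution. Finally, βIII-tubulin immunostaining enabled automated imaging of neurite length.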

[6] = IUF_NPC1b_proliferation_BrdU_72hr: Leibniz Research Institute for Environmental Medicine (IUF) 72-hour Neural Progenitor Cell Bromodeoxyuridine (BrdU) Proliferation Assay (NPC1b) (AID 2284207)
In short: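 Luminescent BrdU ELISA measured DNA synthesis during the last 16 h of a 72 h exposure of primary human neural progenitor spheres grown with EGF and FGF. Signal was fitted relative to DMSO controls.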

[7] = IUF_NPC1a_proliferation_area_72hr: Leibniz Research Institute for Environmental Medicine (IUF) 72-hour Neural Progenitor Cell Proliferation Area Assay (NPC1a) (AID 2284208)
In short: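 Single 0.25–0.35 mm human fetal neural progenitor spheres in proliferation medium with EGF and FGF, exposed 72 h from plating without renewal at 37C, pH 7.2-7.6. Sphere area growth measured by automated phase-contrast imaging, relative to DMSO.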

[8] = IUF_NPC1_viability_72hr: Viability Assessment at 72 hours in the Leibniz Research Institute for Environmental Medicine (IUF) Neural Progenitor Cell Proliferation Assay (NPC1) (AID 2284209)
In short: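 Viability was measured by resazurin-to-resorufin fluorescence (alamar blue) after 72 h of continuous exposure without compound renewal. Each well held one hNPC sphere (gestational week 16-19 fetal cortex, 0.25-0.35 mm) cultured in EGF/FGF proliferation medium at 37C and pH 7.2-7.6.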

[9] = UKN2_HCS_IMR90_neural_migration: University of Konstanz (UKN) Leist Lab Neural Crest Cell Migration Assay in human induced IMR90 Pluripotent Stem Cells (UKN2) (AID 2284204); details: actives raise or lower the signal
In short: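 Stopper-exclusion migration (cMINC), human iPSC-derived neural crest cells; N2-S + EGF/FGF; compound added 24 h post-stopper removal, 24 h exposure. Readout: calcein-AM/Hoechst 30 min, HCS fluorescence imaging; bidirectional fitting, DMSO baseline.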

[10] = UKN4_HCS_LUHMES_neurite_outgrowth: University of Konstanz (UKN) Leist Lab Neurite Outgrowth Assay in human LUHMES cells (UKN4) (AID 2284206); details: actives raise or lower the signal
In short: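 After 24 h compound treatment beginning shortly after replating of 2-day-differentiated LUHMES cells, calcein-AM and H-33342 live staining allowed high-content imaging of neurite area and viability. Fitted bidirectionally against DMSO.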

With CC/C(=C(\c1ccccc1)c1ccc(OCCN(C)C)cc1)c1ccccc1 the AC50 [1] was 3.76 µM (active).

For N#CCCNCCC#N, the outcome [1] was “inactive”, the outcome [2] was “inactive” and the outcome [3] was “inactive”. For the same compound, the outcome [4] was “inactive” and the outcome [5] was “inactive”.

With C[C@]12CC[C@@H]3c4ccc(O)cc4CC[C@H]3[C@@H]1CC[C@@H]2O the outcome [1] was “inactive”.

With N[C@@H](CCC(=O)O)C(=O)O the outcome [1] was “inactive”, the outcome [6] was “inactive” and the outcome [7] was “inactive”. For the same compound, the outcome [8] was “inactive”, the outcome [2] was “inactive” and the outcome [3] was “inactive”. The outcome [4] was “inactive” and the outcome [5] was “inactive”.

In the case of CC(C)Cc1ccc(C(C)C(=O)O)cc1 (stereo not drawn), the outcome [1] was “inactive”, the outcome [9] was “inactive” and the outcome [10] was “inactive”. For the same compound, the outcome [6] was “inactive”, the outcome [7] was “inactive” and the outcome [8] was “inactive”. The outcome [2] was “inactive”, the outcome [3] was “inactive” and the outcome [4] was “inactive”. For the same compound, the outcome [5] was “inactive”.

For CCCCC(CC)COC(=O)COc1ccc(Cl)cc1C (stereo not drawn), the outcome [1] was “inactive”, the outcome [9] was “inactive” and the AC50 [6] was 0.0137 µM (active). The outcome [7] was “inactive”, the outcome [8] was “inactive” and the AC50 [2] was 24.2 µM (active). The AC50 [3] was 15.7 µM (active), the outcome [4] was “inactive” and the outcome [5] was “inactive”.

In the case of c1ccc2scnc2c1, the outcome [1] was “inactive”, the outcome [9] was “inactive” and the AC50 [6] was 10 µM (active). The outcome [7] was “inactive”, the outcome [8] was “inactive” and the outcome [2] was “inactive”. The outcome [3] was “inactive”, the outcome [4] was “inactive” and the outcome [5] was “inactive”.
